In general, AC50 refers to the midpoint of the concentration-response curve, whichever way the signal moves.

Active and inactive are the calls of the source. The calls were made as follows: active = hit-call score of the fitted dose curve at least 0.9, where 1 is the maximum; inactive = score below 0.9.

Read-out in the test: Forkhead box O3 (FOXO3), FOXO3 (gene 2309)
The experiment in a line: LTEA_HepaRG_FOXO3: Life Technologies and Expression Analysis (LTEA) Assay for Forkhead box O3 (FOXO3) using HepaRG (AID 2283459). The settings on record: mRNA level, 48 h; actives raise or lower the signal. The procedure: LTEA_HepaRG is a cell based, multiplexed-readout assay that uses HepaRG, a human liver cell line, with measurements taken at 48 hours after chemical dosing on a 96-well plate.LTEA_HepaRG_FOXO3 is one of 102 assay component(s) measured in the LTEA HepaRG cell culture assay. It is a marker of Cell proliferation, survival, death.Data from the assay component LTEA_HepaRG_FOXO3 was analyzed into 1 endpoint. This assay endpoint, LTEA_HepaRG_FOXO3, was analyzed with bidirectional fitting relative to DMSO as the negative control and baseline of activity. Using a type of inducible reporter, measures of mRNA induction for gain or loss-of-signal activity can be used to understand regulation of transcription factor activity. To generalize the intended target to other relatable targets, this assay endpoint is annotated to the dna binding intended target family, where the subfamily is forkhead box protein.
A total of 1060 chemcials from the ToxCast library were tested in eight-point concentration-response experiments. Cell culture and cytotoxicity assays were conducted at Thermo Fisher Scientific's Custom Services facility (Madison, WI). A single lot of human HepaRG cells (Thermo Fisher Scientific, Frederick, MD) was used for the cell culture experiments. 96-well format collagen type I coated plates of human HepaRG cells were prepared using established methods. Briefly, cryopreserved HepaRG cells were thawed, plated at a density of approximately 100,000 cells/well in HepaRG Thaw, Plate, and General Purpose media (HPRG770, Thermo Fisher Scientific), and incubated for 48 hours. 0.5% DMSO was selected as vehicle control to balance the requisite need of DMSO in HepaRG cultures to maintain differentiation (for example, baseline metabolism, proportions of hepatocytes vs. cholangiocytes), while enabling further hepatic receptor pathway activation (for example, PXR and CAR) in response to chemical exposure. 48 hours after plating, the culture medium was replaced with HepaRG Serum-Free Incudtion Media. Cells were exposed to each test chemical in duplicate and maintained in CO2 incubators for another 48 hours. Chemical plates were thawed to room temperature and 200x concentrations of treatment groups were prepared. 8-point conentration-reponse curves were made with the highest exposure at 100 uM, followed by half-log dilutions, all in 0.5% DMSO. Each test plate contained variouse controls, induction positive controls (1mM phenobarbital), cytotoxicity positive controls ([…] aflatoxin B1), vehicle controls (0.5% DMSO), and total lysis controls (0.5% DMSO). Cell morphology images were taken using an Essen IncuCyte FLR automated microscope, with six 96-well plates imaged in about 24 minutes. Images were captured and exported and JPEG files. Spent culture media was transfered to black-well plates for the LDH assay, and remaining media was sorted at -80 C for later use. Cells were treated with RLT buffer and frozen until shipped for gene expression analysis. Total RNA was isolated from the cell suspension in 75 uL of Buffer RLT (Qiagen, Germantown, MD 20874) by Quintiles/Expression Analysis (Durham, NC) using a custom isolation procedure. Total RNA from each plate well was transferred to a preamplification plate. Fluidigm's 96.96 Dynamic ArrayTM (Fluidigm, Amsterdam, the Netherlands) technology was used for gene expression analyses by quantitative reverse transcription polymerase chain reaction (qRT-PCR, performed by Quintiles/Expression Analysis, Durham, NC)89. Standard TaqManTM Assays (Applied Biosystems/ThermoFisher Scientific, Foster City, CA) were used to assess the expression of 93 genes selected based on their selectivity and sensitivity to important hepatic receptors known to be modulated by environmental chemicals; importance in human hepatocyte functionality; and hepatotoxicity. […]
As to `CCCCCCCCCCCC[N+](C)(C)C`, the molecule was called inactive.

`O=C1O[C@H]([C@@H](O)CO)C(O)=C1O`: the molecule was classed as inactive.

As for `CCCCCCCCOc1ccc(C(=O)c2ccccc2)c(O)c1`, the result was inactive.

In the case of `CCN(Cc1cccc(S(=O)(=O)O)c1)c1ccc(C(=C2C=CC(=[N+](CC)Cc3cccc(S(=O)(=O)O)c3)C=C2)c2ccccc2S(=O)(=O)[O-])cc1`, the molecule was classed as inactive.

Regarding `Cc1ncc(CO)c(CO)c1O`, the outcome was inactive.

As to `O=c1c(-c2ccc(O)cc2)coc2cc(O)cc(O)c12`, the call was inactive.

As for `CCCCOC(=O)CC(CC(=O)OCCCC)(OC(C)=O)C(=O)OCCCC`, the outcome was inactive.

Consider `C[C@]12CC[C@@H]3c4ccc(O)cc4CC[C@H]3[C@@H]1CCC2=O`, for which the molecule was called inactive.

With `O=C=NCCCCCCN=C=O`, the call was inactive.

Turning to `CCCCCCCCCCCCO`, the molecule was classed as inactive.

Consider `Cc1cn([C@H]2C[C@H](N=[N+]=[N-])[C@@H](CO)O2)c(=O)[nH]c1=O`, for which the call was inactive.

For the molecule `COc1cccc([C@H](O)C2CCN(CCc3ccc(F)cc3)CC2)c1OC`, the molecule was classed as inactive.

For `O=C(O)Cn1c(=O)n(Cc2ccc(Br)cc2F)c(=O)c2ccc(Cl)cc21`, the molecule was classed as inactive.

On to `CCN(CC)C(=O)c1cc(S(=O)(=O)Cc2ccccc2)c(N2CCC(c3ccccc3)CC2)cc1N(CC)CCN(C)C`, for which the result was inactive.

For `Cc1occc1C(=O)Nc1ccc(C(=O)N2CCC(F)(F)/C(=C\C(=O)N3CCC(N4CCCCC4)CC3)c3ccccc32)cc1`, the result was inactive.

As for `c1ccc2n[nH]nc2c1`, the molecule was classed as inactive.

As for `Clc1cc(Cl)c2c(c1)N=C1CCCCCN1C2`, the molecule was classed as inactive.

In the case of `O=C(O)Cc1cc(I)c(Oc2ccc(O)c(I)c2)c(I)c1`, the result was inactive.

With `CO[C@H]1/C=C/O[C@@]2(C)Oc3c(C)c(O)c4c(O)c(c(/C=N/N5CCN(C)CC5)c(O)c4c3C2=O)NC(=O)/C(C)=C\C=C\[C@H](C)[C@H](O)[C@@H](C)[C@@H](O)[C@@H](C)[C@H](OC(C)=O)[C@@H]1C`, the molecule was called inactive.

`COc1cc(C(=O)NC2CCN(C)CC2)ccc1Nc1ncc2c(n1)N(C1CCCC1)CC(F)(F)C(=O)N2C`: the molecule was called inactive.

For the molecule `CCCC(=O)OCCC(C)C`, the molecule was classed as inactive.

In the case of `NCc1cccc(C2CCN(C(=O)c3ccc(C#Cc4ccccc4F)o3)CC2)c1`, the result was inactive.

For `CN(C)C(=O)C1(N2CCCCC2)CCN(CC[C@@]2(c3ccc(Cl)c(Cl)c3)CN(C(=O)c3ccccc3)CCO2)CC1`, the call was inactive.

Regarding `Cc1oc2c(NC(=O)c3c(Cl)cccc3Cl)cccc2c1C(C)(C)O`, the call was inactive.

Turning to `CC(C)(C)c1cc(/C=C2\SC(N)=NC2=O)cc(C(C)(C)C)c1O`, the outcome was inactive.

As for `Cc1cc2c(cc1C(F)(F)F)N(C(=O)Nc1ccc(Oc3cccnc3C)nc1)CC2`, the call was inactive.

In the case of `CCCCOC(=O)c1ccc(O)cc1`, the outcome was inactive.

`c1ccc(C[n+]2cccc3ccccc32)cc1`: the AC50 is 50 µM (active).

`COc1ccc2cc(S(=O)(=O)N[C@H](CC(=O)N[C@H](Cc3ccc(CN4[C@H](C)CCC[C@@H]4C)cc3)C(=O)N(C)C(C)C)c3ccc4c(c3)OCO4)ccc2c1`: the outcome was inactive.

On to `CN(C)c1ccc(C(=C2C=CC(=[N+](C)C)C=C2)c2ccc(N(C)C)cc2)cc1`, for which the AC50 was 17.4 µM (active).

As to `O=CCCCC=O`, the call was inactive.

As for `CC[C@@H]1C[C@H](N(Cc2cc(C(F)(F)F)cc(C(F)(F)F)c2)C(C)=O)c2cc(C(F)(F)F)ccc2N1C(=O)OC(C)C`, the call was inactive.

Turning to `O=c1ccc2ccccc2o1`, the result was inactive.

For the molecule `c1ccc2ccccc2c1`, the molecule was classed as inactive.

As to `CCCCCCCC[Si](OCC)(OCC)OCC`, the molecule was called inactive.

In the case of `Oc1ccccc1`, the molecule was called inactive.

Take `CCCCCCCCCC(=O)O`: the result was inactive.

On to `CCCCCCCCN(C)CCCCCCCC`, for which the outcome was inactive.

`CN1C(=O)CC[C@H]1c1cccnc1`: the molecule was classed as inactive.

For `COCC(C)OCC(C)OCC(C)O` (stereo not given), the molecule was classed as inactive.

Source of the values: PubChem BioAssay (EPA / NIEHS).
